The source of these data is PubChem BioAssay.

Activity calls are given as the source filed them. Unless noted, how the calls were made is not given here.

The nature of test [1]: resazurin metabolic signal in HepG2 cells – cell-based, resazurin fluorescence, 24 h, PK04 Diversity Set, profiling panel (AID 1172). Further: test concentration not given here. Particulars: HepG2 viability, higher = more signal. In general terms: Alamar Blue is a resazurin reagent that responds to reducing activity.
Test [2] is described as follows: budding yeast growth changes without added modifier – OD600, strain BY4716, 24 h, basal condition, primary screen (AID 1173). Particulars: S. cerevisiae BY4716 growth, OD600, 24 h; higher = more signal, called active from +8 up or from −8 down.
Test [3] in a line: viability profiling in MM1S myeloma cells – cell-based, resazurin fluorescence, basal, 24 h, PK04 Diversity Set, profiling panel (AID 1174). Further: test concentration not given here. The following applies: higher = more signal, called active from +8 up or from −8 down.
Test [4] deals with Dihydroorotate dehydrogenase (quinone), mitochondrial (Plasmodium falciparum (isolate 3D7)) (UniProt Q08210). The experiment in a line: inhibition of P. falciparum DHODH – biochemical, C-terminal His tag, absorbance 600 nm, primary screen (AID 1175).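 Further: recombinant parasite enzyme with a five histidine tag at its C terminus; test concentration not given here.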 The following applies: PfDHODH enzyme, DCIP absorbance 600 nm; higher = more signal, called active from +8 up or from −8 down.
Dihydroorotate dehydrogenase (quinone), mitochondrial (Plasmodium falciparum (isolate 3D7)), sequence (Q08210 whole entry, looked up): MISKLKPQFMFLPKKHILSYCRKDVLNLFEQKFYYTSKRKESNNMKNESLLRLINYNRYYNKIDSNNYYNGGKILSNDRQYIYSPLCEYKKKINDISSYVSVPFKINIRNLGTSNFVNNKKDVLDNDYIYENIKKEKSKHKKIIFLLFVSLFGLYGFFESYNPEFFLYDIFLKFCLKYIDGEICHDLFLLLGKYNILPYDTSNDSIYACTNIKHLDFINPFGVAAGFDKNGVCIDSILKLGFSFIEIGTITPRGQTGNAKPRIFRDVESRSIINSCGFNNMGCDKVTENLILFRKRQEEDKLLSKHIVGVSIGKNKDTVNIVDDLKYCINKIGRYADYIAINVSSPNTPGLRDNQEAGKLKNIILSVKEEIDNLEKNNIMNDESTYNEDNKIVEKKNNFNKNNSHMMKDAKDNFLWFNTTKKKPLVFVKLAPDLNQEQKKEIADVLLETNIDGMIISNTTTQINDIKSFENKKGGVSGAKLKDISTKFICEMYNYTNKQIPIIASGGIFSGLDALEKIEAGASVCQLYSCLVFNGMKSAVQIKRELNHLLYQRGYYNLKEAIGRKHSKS
Test [5] is described as follows: inhibition of PAO1 biofilm formation – strain PAO1, LB-PBS medium, absorbance 600 nm, primary screen (AID 1176). Further: test concentration not given here. The following applies: P. aeruginosa PAO1 growth/biofilm, A600, 12 h; higher = more signal.
Test [6] can be described thus: growth modulation of vineyard yeast isolate – strain RM11-1a, OD600, basal, 24 h, primary screen (AID 1177).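 Further: cultures grown under basal conditions with no added stressor; test concentration not given here.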 The following applies: S. cerevisiae RM11-1a growth, OD600, 24 h; higher = more signal, called active from +8 up or from −8 down.
Test [7] in a line: growth of efflux-deficient E. coli DRC39 – strain DRC39, OD650, 24 h, E. coli filamentation inducers, primary screen (AID 1178).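 Further: growth measured as culture turbidity by optical density at 650 nm; test concentration not given here.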 The following applies: E. coli DRC39 acrAB, higher = more signal, called active from +8 up or from −8 down.
Test [8] in a line: growth of efflux-deficient E. coli DRC39 – strain DRC39, OD650, 48 h, E. coli filamentation inducers, primary screen (AID 1179).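 Further: screen aims at cell division blockers that make cells filament.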 The following applies: E. coli DRC39 delta-acrAB growth, higher = more signal, called active from +8 up or from −8 down.
A short description of test [9]: viability profiling in RPMI8226 myeloma cells – cell-based, resazurin fluorescence, basal, 24 h, PK04 Diversity Set, profiling panel (AID 1180).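 Further: RPMI8826 multiple myeloma cell line at 5000 cells per well; test concentration not given here.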 Particulars: higher = more signal.
Test [10] has as its target E3 ubiquitin-protein ligase XIAP (Homo sapiens) (UniProt P98170). The experiment in a line: small molecules binding XIAP protein – biophysical, small-molecule microarray, fluorescence 635 nm, primary screen (AID 1181).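 Further: score merges 667 nm emission and signal to noise over triplicate slides.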 The following applies: higher = more signal.

E3 ubiquitin-protein ligase XIAP (Homo sapiens), sequence (P98170 whole entry, looked up): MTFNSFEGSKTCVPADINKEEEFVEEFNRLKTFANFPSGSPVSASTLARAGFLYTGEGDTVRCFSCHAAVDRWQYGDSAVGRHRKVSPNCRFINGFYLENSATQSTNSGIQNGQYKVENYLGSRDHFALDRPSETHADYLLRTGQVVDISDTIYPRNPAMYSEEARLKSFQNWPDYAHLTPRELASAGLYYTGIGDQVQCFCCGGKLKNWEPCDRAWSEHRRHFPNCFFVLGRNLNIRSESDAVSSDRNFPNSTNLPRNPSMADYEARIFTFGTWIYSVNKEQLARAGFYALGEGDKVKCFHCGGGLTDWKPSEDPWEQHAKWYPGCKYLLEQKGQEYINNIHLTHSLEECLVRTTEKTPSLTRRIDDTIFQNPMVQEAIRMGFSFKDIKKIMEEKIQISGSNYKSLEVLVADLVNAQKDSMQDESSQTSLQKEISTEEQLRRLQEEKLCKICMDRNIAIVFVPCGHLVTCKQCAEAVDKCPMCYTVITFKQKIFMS

With `[N-]=[N+]=Nc1ccccc1C[C@]1(C(N)=O)N=C(c2ccc(OCCCO)cc2)O[C@H]1c1ccccc1`, the z-score is 0.329 in test [1]; -0.936 (inactive) in test [2]; -1.02 (inactive) in [3]; 1.16 (inactive) in test [5]; 1.33 (inactive) in test [6]; 0.0314 (inactive) in [7]. In addition, the z-score in [8] was -0.665 (inactive); in test [9] it was -1.03. Also, the values for the composite z-score in test [4] and in [10] were 0.667 (inactive) and -0.108, respectively.

With `CCOC(=O)[C@H]1C/C=C/C[C@H](C(=O)OCC)C(=O)O[C@H]2[C@@H](OC)O[C@H](CO)[C@@H](OC(=O)Nc3cccc(F)c3)[C@@H]2OC1=O`, the z-score in test [1] is -5.49; in test [2], -0.218 (inactive); in test [3], -9.05 (active); in [5], 1.74 (inactive); in test [6] it was 1.84 (inactive); in test [7] it was 0.675 (inactive). Also, the results for the z-score in test [8] and in test [9] were 1.23 (inactive) and -7.34, respectively. For the same compound, the composite z-score in test [4] is -0.0103 (inactive); in test [10], 0.125.

Consider `C#CCN(CC1=CCCCC1)[C@H](c1ccccc1Br)[C@@H](O)Cc1ccccc1`, for which the z-score was 1.47 in [1]; -2.52 (inactive) in test [2]; 1.05 (inactive) in test [3]; 0.236 (inactive) in [5]; 0.404 (inactive) in [6]; 0.657 (inactive) in [7]. The z-score in test [8] was 0.406 (inactive); in [9], -0.486. For the same compound, the composite z-score in [4] is 0.0019 (inactive); in [10] it was -0.209.

For the compound `COCCCNC(=O)C1N=C(c2ccc(OCCCO)cc2)N(c2ccccc2)O1` (stereo not given), the z-score in test [1] was 0.522; in test [2] it was -0.5 (inactive); in test [3], -0.441 (inactive); in test [5] it was -1.45 (inactive); in test [6], 0.254 (inactive); in test [7], 0.516 (inactive). For the same compound, the results for the z-score in test [8] and in test [9] were 1.03 (inactive) and 0.694, respectively. Besides, the results for the composite z-score in [4] and in test [10] were 0.0216 (inactive) and 0.819, respectively.

Consider `CN(C)C(=O)[C@@]1(Cc2ccccc2)N=C(c2ccc(OCCCO)cc2)O[C@H]1c1ccccc1N=[N+]=[N-]`, for which the z-score in [1] is -0.697; in test [2], -1.27 (inactive); in [3], -3.56 (inactive); in [5] it was 0.0533 (inactive); in test [6], -0.0844 (inactive); in test [7], 0.754 (inactive). For the same compound, the values for the z-score in test [8] and in test [9] were 0.579 (inactive) and -5.06, respectively. The composite z-score in test [4] is 0.2 (inactive); in test [10] it was 0.15.

As for `CN1C(=O)C2C=CC(C(O)C3CCCCC3)N(Nc3ccc([N+](=O)[O-])cc3[N+](=O)[O-])C2C1=O` (stereo not given), the z-score in [1] was -0.248; in test [2], 0.819 (inactive); in [3], -0.778 (inactive); in [5], -0.159 (inactive); in test [6], -0.0006 (inactive); in test [7], -0.719 (inactive). In addition, the values for the z-score in test [8] and in [9] were -0.556 (inactive) and -0.373, respectively. The results for the composite z-score in test [4] and in test [10] were -0.877 (inactive) and 0.618, respectively.

On to `COC(=O)[C@@]1(Cc2ccccc2)[C@H]2c3cc(C(=O)N4CCCC4)n(CC4CC4)c3C[C@H]2CN1C(=O)c1ccccc1`, for which the z-score is -1.34 in test [1]; 1.38 (inactive) in test [2]; -1.75 (inactive) in [3]; 0.936 (inactive) in [5]; 1.25 (inactive) in test [6]; -0.889 (inactive) in [7]. For the same compound, the results for the z-score in [8] and in test [9] were -1.44 (inactive) and -2.27, respectively. Besides, the composite z-score was -0.0475 (inactive) in test [4] and 0.637 in [10].

On to `C=C(CCCC)C(=O)CC[C@H](OC(C)=O)c1cccc(OCCO)c1`, for which the z-score in test [1] was 0.0379; in [2], -1.43 (inactive); in [3] it was -0.602 (inactive); in test [5], -0.387 (inactive); in [6], -0.561 (inactive); in test [7] it was -0.878 (inactive). Further, the z-score in [8] was -0.873 (inactive); in test [9] it was -0.482. In addition, the composite z-score is -1.08 (inactive) in [4] and -0.0746 in test [10].

Take `COc1ccc(C(O)C2C=CC3C(=O)N(C)C(=O)C3N2N2CCCCC2)c2ccccc12` (stereo not given): the z-score is -1.2 in test [1]; -1.78 (inactive) in [2]; -1.64 (inactive) in test [3]; 0.503 (inactive) in test [5]; 0.806 (inactive) in test [6]; -0.413 (inactive) in test [7]. The z-score was -0.68 (inactive) in test [8] and -1.71 in test [9]. Besides, the composite z-score was 0.238 (inactive) in test [4] and -0.202 in test [10].

With `COC(=O)[C@@]1(Cc2ccccc2)[C@H]2c3cc(C(=O)N(C)C)n(CCSCCO)c3C[C@H]2CN1C(=O)c1ccccc1`, the z-score is -0.821 in test [1]; 0.319 (inactive) in [2]; -0.345 (inactive) in test [3]; 0.15 (inactive) in test [5]; 0.152 (inactive) in [6]; -0.976 (inactive) in test [7]. In addition, the z-score is -0.68 (inactive) in test [8] and -0.151 in test [9]. The values for the composite z-score in [4] and in test [10] were -0.394 (inactive) and 0.212, respectively.

As for `C=CCOC(=O)[C@H]1[C@@H]2C(=O)O[C@@H](c3ccccc3)[C@@H](c3ccccc3)N2[C@@H](c2ccc(OCCOC(=O)[C@@H]3C[C@@H]4C(=O)N[C@@H](CCCCN(C)C)C(=O)N4[C@@H]3c3ccc(O)cc3)cc2)[C@]12C(=O)Nc1ccc(I)cc12`, the z-score was -0.513 in test [1]; -1.17 (inactive) in test [2]; -1.06 (inactive) in [3]; 1.26 (inactive) in test [5]; 1.65 (inactive) in test [6]; -0.619 (inactive) in [7]. For the same compound, the z-score in test [8] is 0.767 (inactive); in test [9], -1.18. Also, the composite z-score in [4] was -1.71 (inactive); in test [10], -0.0749.

Consider `CC1CC/C=C\[C@H]2OC34C=CCN(Cn5nnc6ccccc65)C(=O)[C@H]3N(C(CO)C(C)C)C(=O)[C@@H]4C2C(=O)O1` (stereo not given in full), for which the z-score in test [1] is 0.913; in test [2] it was 0.673 (inactive); in [3] it was -1.29 (inactive); in test [5], 0.357 (inactive); in [6], -0.271 (inactive); in [7], 0.465 (inactive). Moreover, the z-score was 0.275 (inactive) in test [8] and 0.0555 in test [9]. In addition, the composite z-score in test [4] is -0.64 (inactive); in [10], 0.646.

Regarding `C=CCNC(=O)[C@@H]1[C@H]2C(=O)O[C@H](c3ccccc3)[C@H](c3ccccc3)N2[C@H](c2ccc(OCCO)cc2)[C@@]12C(=O)Nc1ccc(C#Cc3ccc(OC)cc3)cc12`, the z-score in test [1] was -0.662; in test [2], 1.84 (inactive); in test [3], -0.718 (inactive); in test [5], 1.81 (inactive); in [6] it was 2.6 (inactive); in [7], -1.48 (inactive). Moreover, the z-score is -1.2 (inactive) in test [8] and -1.25 in [9]. The composite z-score in test [4] is -4.91 (inactive); in [10], 0.0181.
